Experimental data from PubChem BioAssay AID1224865 (Sanford-Burnham Center for Chemical Genomics, 2016).
In all, about 360,000 compounds went through this assay and about 1,100 (0.31%) were called active. No stated cut-off is given here; in the data, active means activity change above about 30% (passing the limit was not always enough); inactive means the rest. What follows is part of a selection rich in actives, with near analogues and random picks from the rest.

Biological target: Hepatocyte nuclear factor 4-alpha (Homo sapiens) (UniProt P41235)
Experiment: HNF4-alpha DNA association modulation – biochemical, fluorescence polarization, FITC-DNA, primary screen (AID 1224865)
Settings: HNF4a-FITC DNA binding, 1 h, at 10 µM, active compounds read high

Chain of Hepatocyte nuclear factor 4-alpha (Homo sapiens) (P41235 whole entry, looked up): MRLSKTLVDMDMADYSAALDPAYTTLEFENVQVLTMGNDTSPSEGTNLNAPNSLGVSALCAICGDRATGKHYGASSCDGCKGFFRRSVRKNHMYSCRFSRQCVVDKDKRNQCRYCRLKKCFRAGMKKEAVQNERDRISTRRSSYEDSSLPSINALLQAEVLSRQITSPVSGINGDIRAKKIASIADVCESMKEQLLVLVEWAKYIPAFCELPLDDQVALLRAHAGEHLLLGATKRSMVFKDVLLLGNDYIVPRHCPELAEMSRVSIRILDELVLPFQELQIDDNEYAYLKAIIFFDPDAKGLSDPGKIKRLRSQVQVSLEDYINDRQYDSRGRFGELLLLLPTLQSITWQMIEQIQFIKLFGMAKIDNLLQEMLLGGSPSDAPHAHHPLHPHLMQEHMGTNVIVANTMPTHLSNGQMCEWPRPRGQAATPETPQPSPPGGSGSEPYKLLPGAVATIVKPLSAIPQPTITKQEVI

| SMILES | activity change |
| --- | --- |
| CCCCOC(=O)Nc1nnc(CC(=O)NCc2ccccc2)s1 | -1.39% (inactive) |
| O=S(=O)(Cc1ccc(Cl)cc1Cl)c1ccc(Cl)cc1 | 1.8% (inactive) |
| Cc1ccc(S(=O)(=O)N2CCC(C)CC2)cc1C(=O)NCc1ccccn1 | 0.82% (inactive) |
| Cc1nn(Cc2ccc(C(=O)N3N=C(C(F)F)CC3(O)C(F)F)cc2)c(C)c1[N+](=O)[O-] (stereo not given) | 1.52% (inactive) |
| COc1cccc(/C=N/NC(=O)c2[nH]nc3c2CCc2ccccc2-3)c1O | 49.2% (active) |
| NNc1cccc(C=Cc2ccccc2)cc1=O | 37.5% (active) |
| N[C@@H](Cc1ccccc1)C(=O)N1CCOCC1 | 2.36% (inactive) |
| Cc1cc(C)n2nc(C(=O)Nc3cccc(S(=O)(=O)N4CCOCC4)c3)nc2n1 | -1.39% (inactive) |
| O=C1CSC(c2cccc(F)c2)N1c1ccc(O)cc1 (stereo not given) | 1.06% (inactive) |
| Cc1ccc(CNC(=O)c2ccc(CS(=O)Cc3cccc(Cl)c3)o2)cc1 (stereo not given) | 1.72% (inactive) |
| COC(=O)c1c(C)oc(C)c1S(=O)(=O)Nc1ccc(C(C)C)cc1 | -0.92% (inactive) |
| COc1ccc(CCNC(=O)C(=O)NCC2OCCN2S(=O)(=O)c2cccs2)cc1OC (stereo not given) | 5.44% (inactive) |
| Cc1cccc2cc3c(N)c(C(=O)N4CCCc5ccccc54)sc3nc12 | 47.6% (active) |
| Cc1ccc(Cl)cc1N1CCN(C(=O)c2cccc3c(=O)c(C)c(-c4ccccc4)oc23)CC1 | -0.99% (inactive) |
| CCOc1ccc(C(=O)Nc2cccc(SC)c2)cc1 | 0.43% (inactive) |
| Cc1nc2ccccc2n1CC(O)c1ccccc1 (stereo not given) | -4.17% (inactive) |
| CN(CC(=O)Nc1cccc(F)c1)C(=O)CC1CCCC1 | -0.01% (inactive) |
| O=C(Cn1[nH]c(=O)c2ccccc2c1=O)Nc1cccc(-c2nnc3n2CCCCC3)c1 | 1.84% (inactive) |
| COc1ccccc1C(=O)N1CCN=C1SCc1cccnc1 | 2.47% (inactive) |
| Cc1ccc(-c2cnc(C(O)c3cc(Cl)cc(Cl)c3)[nH]2)cc1 (stereo not given) | 2.03% (inactive) |
